Screening results: PubChem, several laboratories
PostGolgi ctrl = yeast control strain growth, post-Golgi counter-screen. efflux-deficient yeast background strain, growth absorbance A615, 16 h. 98,000 compounds, 5% hits. inhibition, % at 10 µM
PostGolgi yeast = growth inhibition of a yeast mutant, post-Golgi transport screen. post-Golgi transport phenotypic cell assay. 98,000 compounds, 0.9% hits. inhibition, % at 10 µM. AID 739;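 further: yeast cells grown in 1536-well plates; yeast grown about 18 h at 30C before absorbance read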
Cav3 T inh = inhibitors of human Cav3.2 T-type calcium channel | O95180 | Cav3.2-expressing cells, Fluo-4 calcium fluorescence FDSS; stronger effect = lower value | B-score at 10 µM | 100,000 compounds, 4% hits | AID 449739;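 active means single-dose well whose peak fluorescence ratio is a statistical outlier from its plate by either plate-standardised score or position-corrected B-score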
PLAP act = human PLAP activation. purified PLAP enzyme, luminescent substrate read-out; stronger effect = higher value. P05187. activation fold at 20 µM. 96,000 compounds, 1.2% hits; in the data active means activation fold above about 2
Target sequence (P05187 whole entry, looked up): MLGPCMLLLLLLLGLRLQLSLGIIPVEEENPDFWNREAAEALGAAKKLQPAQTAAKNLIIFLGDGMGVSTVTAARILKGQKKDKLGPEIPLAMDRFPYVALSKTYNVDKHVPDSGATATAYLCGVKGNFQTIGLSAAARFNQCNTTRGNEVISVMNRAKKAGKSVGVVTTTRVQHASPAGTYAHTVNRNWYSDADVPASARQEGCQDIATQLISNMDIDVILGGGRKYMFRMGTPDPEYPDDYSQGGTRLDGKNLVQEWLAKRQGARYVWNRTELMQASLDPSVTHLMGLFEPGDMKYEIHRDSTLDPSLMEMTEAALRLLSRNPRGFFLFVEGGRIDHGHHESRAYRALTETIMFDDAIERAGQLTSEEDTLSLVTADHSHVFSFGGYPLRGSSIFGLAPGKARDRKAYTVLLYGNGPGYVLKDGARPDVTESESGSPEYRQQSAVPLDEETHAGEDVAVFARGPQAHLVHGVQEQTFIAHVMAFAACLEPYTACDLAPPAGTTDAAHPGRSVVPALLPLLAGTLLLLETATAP
hDAT+cocaine = changed human dopamine transporter uptake under cocaine IC80; B-score at 10 µM; LLC-PK1 hDAT cells, [14C]-dopamine uptake with cocaine IC80; actives deviate in either direction; 110,000 compounds, 1.3% hits;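 active means Z score or B-score, a plate-position-corrected score, falls beyond the plate's 99.7% confidence bounds, in either direction; inactive means both scores lie inside the 99.7% bounds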
Large screens that a line does not name were inactive. Sampled rows, rich in hits. Any-hit rate of the full collection: about 9.6%. Unless noted, no stated cut-off is given here; in the data, active means inhibition above about 30%; inactive means the rest.

Cc1ccccc1N1CCN(C(=O)c2ccc(Oc3ccc(C(F)(F)F)cn3)cc2)CC1	Cav3 T inh -6
Clc1ccc(OCc2cc(-c3ccccc3)no2)c(Cl)c1	none (no result: hDAT+cocaine)
O=C(c1ccc(Br)o1)N1CCN(Cc2ccc3c(c2)OCO3)CC1	none
O=C(NC12CC3CC(CC(C3)C1)C2)N1CCN(c2nc(-c3ccccc3)cs2)CC1	PostGolgi ctrl 42 (no result: Cav3 T inh, hDAT+cocaine)
Cc1ccc(C)c(N2CCN(C(=O)c3ccc(CS(=O)(=O)c4ccccc4C)o3)CC2)c1	PostGolgi ctrl 38 (no result: Cav3 T inh)
CCOC(=O)c1c(-c2ccccc2)nc2cc(C)ccn12	none
O=C(Nc1ccc(N2CCN(C(=O)c3ccc(Cl)cc3)CC2)cc1)c1cc2ccccc2o1	none
COc1ccc(Cc2nnc(-c3ccc(F)cc3)o2)cc1OC	none
CCOC(=O)C1CCN(c2nc3ccccc3nc2C(C#N)C(=O)OC(C)COC)CC1 (stereo not given)	Cav3 T inh -4.4
COC(=O)c1ccc(Cl)c(NS(=O)(=O)c2ccc3c(c2)OCCO3)c1	Cav3 T inh -5.4
Cc1cc(C)n2c(Nc3ccc4c(c3)OCCO4)c(-c3ccccc3)nc2n1	PostGolgi ctrl 44
Cc1ccc(C)c(N(CC(=O)NC2CCCC2)C(=O)c2cc3cc4cc(C)ccc4nc3s2)c1	none
O=C(c1sc2ccccc2c1Cl)N(Cc1cccs1)C1CCS(=O)(=O)C1 (stereo not given)	Cav3 T inh -7.81
Cc1nn(Cc2ccccc2)c(C)c1NC(=O)CSc1nc2sc3c(c2c(=O)n1C)CCC3	none (no result: PostGolgi ctrl, PostGolgi yeast, PLAP act)
CCCn1c(=O)c(C(=O)Nc2ccccc2C(=O)OCC)c(O)c2ccccc21	none
CCn1c(CNC(=O)c2cccs2)nnc1SCC(=O)NCCc1ccccc1	PostGolgi ctrl 31
COc1nc(C)nc2c1ccc1ccccc12	none (no result: PostGolgi ctrl, PostGolgi yeast, PLAP act)
CCCCCCn1c(CN2CCCCC2CC)nc2c1c(=O)n(C)c(=O)n2C (stereo not given)	none
COc1ccc(CNc2nc3c(c(=O)n(Cc4ccc(Cl)cc4)c(=O)n3C)n2C)cc1	Cav3 T inh -7.45
CC(=O)C1=C(C)NC(SCC(=O)c2ccc(Cl)c(Cl)c2)=C(C#N)C1c1ccco1 (stereo not given)	none (no result: PostGolgi ctrl, PostGolgi yeast)
CCCn1nc2cc(C(=O)NCc3ccc(OC)cc3)ccc2c1OCC	hDAT+cocaine 2.31
CN(C)c1ccnc(-n2cccc2/C=N/OCc2ccc(F)cc2Cl)c1C#N	PostGolgi ctrl 34.0, Cav3 T inh -5.36
CS(=O)(=O)N(CC(=O)Nc1cc(Cl)ccc1Cl)c1ccccc1Cl	Cav3 T inh -4.67
CCOc1ccc2nc(SCC(=O)Nc3ccc4c(c3)OCCO4)[nH]c2c1	PLAP act 2.1
CN1/C(=C/C2CC(=O)NC2=O)C(C)(C)c2ccccc21 (stereo not given)	PostGolgi yeast 44.8
CC1(C)OC(=O)N(c2ccccc2)C12C=Cc1cc(Br)ccc1O2 (stereo not given)	Cav3 T inh -6.2
O=C(COc1ccc(Br)cc1)N1CCOCC1	none (no result: PostGolgi ctrl, PostGolgi yeast, PLAP act)
CCn1cc(S(=O)(=O)CC(=O)Nc2ccc(OC)cc2)c2ccccc21	none
CC(C)C(CCNC(=O)CC(Cc1ccccc1)c1ccco1)c1ccco1 (stereo not given)	Cav3 T inh -6.8
COc1ccc(OC2C(=O)N(Cc3ccc(F)cc3)C2c2ccc(OC)c(OC)c2)cc1 (stereo not given)	PostGolgi ctrl 40.0
O=c1cc(-c2c(F)c(F)c(F)c(F)c2F)oc2c(F)c(F)c(F)c(F)c12	PostGolgi ctrl 64, PostGolgi yeast 54
Cc1nc2ccc(NC(=O)c3ccc(F)c(S(=O)(=O)N4CCOCC4)c3)cc2s1	none (no result: Cav3 T inh)
Cc1ccc(C2C(C#N)=C(N)SC(N)=C2C#N)cc1	PostGolgi ctrl 39.6 (no result: Cav3 T inh, hDAT+cocaine)
Cc1cccc(C)c1NC(=O)C1(N(Cc2ccco2)C(=O)CC2NC(=O)NC2=O)CCCC1 (stereo not given)	none
COc1ccc(/C=N/n2c(N)nc(-c3ccccc3)c2-c2ccccc2)cc1	none
CNC(=O)C(=O)NCCc1ccc(Cl)cc1	none
COc1cccc(CNC(=O)C2CCN(Cc3cnn(-c4ccccc4)c3-n3cccc3)CC2)c1	Cav3 T inh -4.64, PLAP act 2.2
CCOC(=O)c1ccccc1NC(=O)Cn1cnc2c(oc3ccccc32)c1=O	none
N#CC(c1nc2ccccc2nc1N1CCCC1)S(=O)(=O)c1ccccc1 (stereo not given)	PostGolgi ctrl 31
CCOC(=O)NCC(C#CCN(CC)CC)N(CC)CC (stereo not given)	PostGolgi ctrl 42 (no result: Cav3 T inh)
